The campaign covered roughly 390,000 compounds. About 17,000 (4.4%) were called active. Not shown: some 8% with an inconclusive outcome. Many of the other results were omitted from the sample, so actives are more common in it than they were. A number with no mark means an inactive call. The call rests on the fitted dose curve; in most records, active means well fitted inhibition curve with a large enough effect; inconclusive means small, poorly fitted or top-dose-only effect; inactive means no such curve, though single readings can be large or run the other way.
molecular target: Lysine-specific demethylase 4A (Homo sapiens) (UniProt O75164); experiment: qHTS Assay for Inhibitors of JMJD2A-Tudor Domain; conditions: AlphaScreen JMJD2A-Tudor / H3K4me3 peptide binding; series mostly up to 114 µM; activity change, negative = inhibition: at the top concentration; further: nearly all actives have a fitted effect of over 50% in size
Sequence (O75164 whole entry, looked up, the tested form may be a part): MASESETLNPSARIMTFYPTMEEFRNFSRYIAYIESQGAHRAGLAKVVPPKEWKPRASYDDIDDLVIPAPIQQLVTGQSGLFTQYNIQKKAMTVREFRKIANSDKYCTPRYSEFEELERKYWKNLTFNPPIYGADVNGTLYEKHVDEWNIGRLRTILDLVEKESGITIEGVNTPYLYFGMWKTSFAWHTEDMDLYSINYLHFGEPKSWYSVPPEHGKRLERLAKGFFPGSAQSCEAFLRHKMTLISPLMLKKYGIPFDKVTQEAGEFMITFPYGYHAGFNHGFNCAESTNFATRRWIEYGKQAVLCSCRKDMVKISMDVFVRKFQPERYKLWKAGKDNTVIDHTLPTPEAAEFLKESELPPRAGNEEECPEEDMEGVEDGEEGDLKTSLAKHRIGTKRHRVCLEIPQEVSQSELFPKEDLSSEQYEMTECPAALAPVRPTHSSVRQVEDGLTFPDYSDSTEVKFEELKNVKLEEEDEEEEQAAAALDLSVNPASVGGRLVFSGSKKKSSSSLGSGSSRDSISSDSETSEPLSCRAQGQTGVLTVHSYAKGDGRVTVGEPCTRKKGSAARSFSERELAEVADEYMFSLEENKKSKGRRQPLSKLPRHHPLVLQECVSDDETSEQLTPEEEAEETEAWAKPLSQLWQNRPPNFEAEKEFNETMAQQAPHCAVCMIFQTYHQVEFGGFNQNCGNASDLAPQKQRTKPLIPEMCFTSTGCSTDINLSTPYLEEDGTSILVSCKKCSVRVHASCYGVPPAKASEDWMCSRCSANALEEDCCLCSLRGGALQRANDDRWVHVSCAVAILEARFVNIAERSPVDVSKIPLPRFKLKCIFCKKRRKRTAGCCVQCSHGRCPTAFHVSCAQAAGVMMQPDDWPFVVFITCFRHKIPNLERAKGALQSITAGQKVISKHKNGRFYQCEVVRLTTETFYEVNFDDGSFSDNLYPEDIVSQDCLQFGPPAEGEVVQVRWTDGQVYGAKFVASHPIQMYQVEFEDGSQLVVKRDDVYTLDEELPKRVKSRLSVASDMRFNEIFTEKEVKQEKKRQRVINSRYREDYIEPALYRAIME
On the % scale 0 is the no-effect control and ±100 the full control effect; potency means the concentration at half of the fitted maximal effect.

| Compound | activity change, negative = inhibition | Potency |
| --- | --- | --- |
| Cc1ccc(N2CCN(C(=O)c3cccs3)CC2)c(C)c1 | -3.42% |  |
| CC(C)c1ccc(OCC(=O)N(Cc2ccc(N(C)C)cc2)C2CCS(=O)(=O)C2)cc1 (centres undefined) |  | 44.7 µM (active) |
| Cc1[nH]c2ccc(C(=O)N3CCN(C)CC3)cc2c1C |  | 50.1 µM (active) |
| CCCCc1nn2c(=O)cc(COC(=O)c3cccc(NC(=O)COc4ccccc4)c3)nc2s1 | -5.96% |  |
| CCOc1ccc(NC(=O)CCc2c(C)nn(-c3ccc(N4CCCC4)nn3)c2C)cc1 | -22.7% |  |
| CCc1cnc2c(c1SCC(=O)c1ccccc1)c(=O)n(C)c(=O)n2C | -8.44% |  |
| CSCCC(NC(=O)c1ccc(=O)n(C)n1)c1nc2ccccc2[nH]1 (centres undefined) |  | 89.1 µM (active) |
| CCOc1ccccc1C(=O)NC1(C(F)(F)F)NC(=O)N(CCc2ccc(OC)c(OC)c2)C1=O (centres undefined) | -25.4% |  |
| CCOc1cc2[nH]c(=S)n(CCCN3CCCC3=O)c(=O)c2cc1OCC |  | 22.4 µM (active) |
| CCOC(=O)c1ccc(NC(=O)CCn2cnnn2)cc1 | 2.61% |  |
| Cc1cccc(C)c1NC(=O)CNC(=O)C1CCCC1 | -12.8% |  |
| S=c1[nH]nc(-c2cc(-c3ccccc3)n[nH]2)n1/N=C/c1c2ccccc2cc2ccccc12 |  | 39.8 µM (active) |
| O=C(CN1CCN(c2ccccn2)CC1)Nc1ccc(Br)cc1 | -34.8% |  |
| O=C(CCS(=O)(=O)c1ccc(Br)cc1)NCCc1ccc(Cl)cc1 |  | 63.1 µM (active) |
| CCOc1ccc(/C=C(/C#N)c2nnc(N3CCOCC3)n2-c2ccccc2)cc1OC | -20.7% |  |
| O=C(c1ccc(Cl)cc1)n1nc(-c2cccnc2)nc1NCc1ccc(F)cc1 | -2.08% |  |
| CCOC(=O)c1c(C)oc2ccc(N(C(=O)c3ccncc3)S(=O)(=O)c3ccc(CC)cc3)cc12 | -29.1% |  |
| CCOC(=O)c1cc2c(=O)n3ccccc3nc2n(CC2CCCO2)c1=NC(=O)c1ccc(C(C)(C)C)cc1 (centres undefined) | 7.85% |  |
| Cc1ccc(OCC(=O)Oc2ccccc2[N+](=O)[O-])cc1 | -15.1% |  |
| CCN(C(=O)Cc1nc(N)n[nH]1)C1(C(=O)Nc2ccccc2)CCCCC1 |  | 100 µM (active) |
| COn1c(=O)c(=O)n(OC)c2ccccc21 | -17.5% |  |
| COc1ccc(Cn2ccnc2SCC(=O)NCc2ccco2)cc1 | -26.8% |  |
| O=S(=O)(NCC(c1ccco1)N1CCOCC1)c1cc(F)ccc1F (centres undefined) | -8.77% |  |
| C/C(=N/NC(=O)c1ccn(C)n1)c1ccncc1 | -9.58% |  |
| CCn1cc2nc(SCc3cccc(F)c3)n(CCc3ccccc3)c(=O)c2n1 | -13.6% |  |
| COc1ccc(N2CCN(C(=O)c3cccs3)CC2)cc1 | -25.6% |  |

| Compound | activity change, negative = inhibition | Potency |
| --- | --- | --- |
| CCCCC(CC(C)O)c1n[nH]c(=S)n1-c1ccccc1 (centres undefined) |  | 28.2 µM (active) |
| COc1cc(F)c(S(=O)(=O)N2CCCN(S(=O)(=O)c3ccc(N)cc3)CC2)c(F)c1 | -14.3% |  |
| COc1ccc(C(=O)CSc2n[nH]c(N)n2)cc1 |  | 56.2 µM (active) |
| COc1ccc(CN2CCc3nc(Nc4ccccc4)ncc3C2)c(OC)c1OC | -21.5% |  |
| CC(=O)Nc1ccc(NC(=O)CS(=O)(=O)c2cn(CC(=O)N3CCCCC3)c3ccccc23)cc1 | -3.42% |  |
| Cn1c(CC(=O)Nc2ccccc2)nnc1SCC(=O)c1ccccc1 | -9.68% |  |
| COc1ccc(NC(=O)c2cnc(Nc3ccc(C)c(Cl)c3)c3ccccc23)cc1OC | 3.07% |  |
| Cc1cc(C)nc(NS(=O)(=O)c2ccc(NC(=O)c3cc(=O)c4ccc(C)c(C)c4o3)cc2)n1 | -26.7% |  |
| COc1cc(Cl)c(S(=O)(=O)N2CCN(Cc3ccc4c(c3)OCO4)CC2)cc1Cl | -21.1% |  |
| CCOC(=O)c1ccc(NC(=O)Cn2cc(S(=O)(=O)Cc3ccccc3F)c3ccccc32)cc1 | -14.9% |  |
| COc1ccc(CCNC(=O)Cn2c(=O)cc(C(F)(F)F)c3c(C)nn(C)c32)c(OC)c1 | -5.33% |  |
| CCC(=O)Nc1ccc(C)cc1-c1nc2ccccc2n(Cc2ccccc2)c1=O | -0.993% |  |
| CCCCN(C)S(=O)(=O)c1ccc(C(=O)Nc2sc3c(c2C(N)=O)CC(C)(C)NC3(C)C)cc1 | -27.5% |  |
| O=C1/C(=C/c2coc3ccc(O)cc3c2=O)SC(=S)N1c1ccccc1 | -24% |  |
| Cc1ccc(Cc2nc3ccccc3nc2SCC(=O)Nc2cccc(C(F)(F)F)c2)cc1 | -13% |  |
| CCOC(=O)c1ccccc1NC(=O)c1sc2nc(-c3ccc(F)cc3)cn2c1C | -18.2% |  |
| CCOC(=O)C1CCN(C(=O)/C=C/c2cc(OC)c(OC)c(OC)c2)CC1 | 3.19% [at 57.1 µM] |  |
| CC(=O)Nc1ccc(NC(=O)CCCc2nc(-c3ccc(C(C)(C)C)cc3)no2)cc1 | -15.6% |  |
| O=C(Nc1ccc(F)cc1F)c1ccc2c(=O)n3c(nc2c1)CCCCC3 | -4.44% |  |
| CCOc1ccc(OCC)c(Nc2nc3ccccc3n3nnnc23)c1 | -3.36% |  |
| COc1cccc(CN2CCNC(=O)C2CC(=O)N(C)CCc2ccccn2)c1 (centres undefined) | -9.06% |  |
| COc1ccc(OC)c(Nc2nc3ccccc3n3cnnc23)c1 | -5.88% [at 11.4 µM] |  |
| COc1ccc(Cl)cc1-n1c(CCC(=O)O)ccc1-c1ccc(C)cc1 | -35.3% |  |
| CCc1nn(CC(=O)Nc2cc(C)cc(C)c2)c(=O)c2cc3sccc3n12 | -14.9% |  |
| Cc1onc(C(=O)NN)c1-c1csc(COc2ccccc2)n1 | -5.43% |  |
| O=C(CSCc1cnn(-c2ccccc2)c1-n1cccc1)NCc1ccccc1Br | -4.97% |  |

| Compound | activity change, negative = inhibition | Potency |
| --- | --- | --- |
| COc1ccc(OCC(=O)Nc2ccc(N3CCC(C)CC3)cc2)cc1 | -14.1% |  |
| COc1ccccc1CN1CCCC(N2CCN(c3ccc(F)cc3)CC2)C1 (centres undefined) | -23.8% |  |
| CCOC(=O)c1cnc(SCC(=O)Nc2ccccc2C(=O)OC)nc1N | -14.7% |  |
| CCOC(=O)C1CCC(CN(Cc2ccc(OC)cc2)S(=O)(=O)c2ccc(F)c(C(=O)Nc3cc(C)ccc3C)c2)CC1 (centres undefined) | -18.3% |  |
| O=C(Cc1nn[nH]n1)NCCC1=CCCCC1 |  | 50.1 µM (active) |
| O=S(=O)(c1ccc2c(c1)OCCO2)N1CCN(S(=O)(=O)c2cc(F)ccc2F)CC1 | -16.4% |  |
| CCOC(=O)c1c(S(=O)(=O)N2CCCC(C(=O)NCc3ccc(F)cc3)C2)c(C)n(CC)c1C (centres undefined) | -34.3% |  |
| CC1CCN(S(=O)(=O)c2ccc3c(c2)N(CC(=O)NCCc2ccccc2)C(=O)CO3)CC1 | -19.4% |  |
| Cc1ccc(-c2nn(-c3ccccc3)cc2/C=C2\SC(=S)N(CCCCCC(=O)O)C2=O)o1 |  | 14.1 µM (active) |
| CCCCOc1ccc(NC(=O)c2cc3c(n(-c4ccc(Cl)cc4)c2=O)CCCC3=O)cc1 | -21.3% |  |
| C/C=C(\C)C(=O)N1CC2(CC(c3cccc(NC(=O)CCCCC)c3)=NO2)C[C@@H]1C(N)=O (some centres undefined) | -18.7% |  |
| Oc1ccccc1-c1nc2ccc(Cl)cn2c1Nc1ccc2c(c1)OCCO2 | -10.3% |  |
| COc1ccc(OC)c(-c2csc(NC(=O)C3=NNC(=O)CC3)n2)c1 | -29.6% |  |
| Cc1cc(C)c(C2C3=C(Nc4c2c(C)nn4-c2ccccn2)c2ccccc2C3=O)c(C)c1 (centres undefined) |  | 25.1 µM (active) |
| CCN1CCN(C(c2ccc(C)cc2)c2c(O)cc(C)n(Cc3ccco3)c2=O)CC1 (centres undefined) | -20.5% |  |
| COC(=O)CN1C(=O)CSc2ccc(S(=O)(=O)Nc3cc(C)ccc3C)cc21 | -13.4% |  |
| CCOc1ccccc1NC(=S)N1CCN(c2cccc(C)c2C)CC1 | -24.9% |  |
| CC1=NNC(=O)C1CCC(=O)N/N=C(\C)c1ccc(Cl)cc1 (centres undefined) | -9.51% |  |
| O=C1CCc2cc(S(=O)(=O)Nc3cccc(Oc4ccccc4)c3)ccc2N1 | -30.5% |  |
| CCCCN(CCCNC(=O)c1cc(Nc2ccccc2OC)nc2ccccc12)c1ccccc1 | -16% |  |
| COc1cccc(Nc2nc3ccccc3c3nncn23)c1 | 8.56% |  |
| CC1CCCN(CCOCCOc2ccccc2-c2ccccc2)C1 (centres undefined) |  | 20 µM (active) |
| COc1ccc(CC(=O)Nc2c(C(N)=O)oc3ccccc23)cc1 | 13.2% |  |
| Cc1ccc(NC(=O)CNCc2ccccn2)cc1S(=O)(=O)N(C)C |  | 56.2 µM (active) |
| O=c1n(Cc2cccc(C(F)(F)F)c2)c2ccccc2c2nc(-c3ccccc3)nn12 | -7.28% |  |
| CCN(C(=O)COC(=O)c1ccccc1O)c1cccc2ccccc12 | 5.48% |  |

| Compound | activity change, negative = inhibition | Potency |
| --- | --- | --- |
| Cc1ccc2c(=O)c(C(=O)c3ccc(Cl)cc3)cn(CC(=O)NC3CCCCC3)c2n1 | -14.6% |  |
| Cc1ccc(CN(C(=O)c2ccccc2[N+](=O)[O-])c2ccccn2)cc1 | -12.6% |  |
| COc1ccc(OC)c(NC(=O)C2CCN(S(=O)(=O)c3ccc(C)cc3)CC2)c1 | -13.8% |  |
| CN1CCN(CCCCOc2cccc3ccccc23)CC1 | -30.3% |  |
| Cc1ccc(-c2ccc(CCC(=O)O)n2-c2ccc(C(N)=O)cc2)cc1 | -22.9% |  |
| CN(C(=O)c1ccc2c(c1)N(Cc1cccc(Cl)c1)C(=O)c1ccccc1S2=O)C1CCCCC1 (centres undefined) | -29.2% |  |
| CCc1ccc(S(=O)(=O)n2ccnc2)cc1 | -16.2% |  |
| COc1c(Cl)cc(C(=O)N(Cc2ccccc2F)C2CCS(=O)(=O)C2)cc1Cl (centres undefined) | -16% |  |
| Cc1ccc(NC(=S)N(CCCN2CCCC2)Cc2cccn2Cc2ccc(Cl)cc2)cc1 |  | 50.1 µM (active) |
| Cc1ccc2oc(C(=O)Nc3ccc(S(=O)(=O)N4CCCCCC4)cc3)cc(=O)c2c1 | -14.2% |  |
| Cc1cccc(NC(=O)CSC(N)=O)c1C | -8.89% |  |
| Cc1ccc2nc(-c3ccc(O)cc3)c(Nc3ccc4c(c3)OCO4)n2c1 | -18% |  |
| COc1ccc(C/C(C)=N/NC(=O)c2ccncc2)cc1 |  | 10 µM (active) |
| CCOC(=O)c1c(C)[nH]c(C)c1S(=O)(=O)N1CCC(C(=O)Nc2ccc(C)c(Cl)c2)CC1 | 1.95% |  |
| O=C(O)c1ccccc1N=N/C(=N/Nc1cc(S(=O)(=O)O)ccc1O)c1ccccc1 |  | 12.6 µM (active) |
| C#CCOCCOCCOCCNc1nc(N2CCN(C(=O)C([C@@H](C)O)n3cc([C@@H](N)CCCCN)nn3)CC2)nc(N2CCN(C(=O)[C@H](CCCCN)n3cc(CN)nn3)CC2)n1 (some centres undefined) |  | 79.4 µM (active) |
| Cc1ccc(N2CC(NC(=O)Cc3cccs3)CC2=O)cc1 (centres undefined) | -0.325% |  |
| CCN(CC)P(=O)(/C(Cl)=C\Nc1c(C)n(C)n(-c2ccccc2)c1=O)N(CC)CC |  | 15.8 µM (active) |
| COc1ccc(C(C(=O)NC(C)(C)C)N(Cc2ccc(F)cc2)C(=O)CCC(=O)Nc2cc(C)on2)cc1 (centres undefined) | -19.1% |  |
| CCc1c(C)[nH]c(=S)c(C#N)c1C |  | 3.98 µM (active) |
| COc1ccc(OCC(=O)Nc2cccc(C(=O)OCc3cc(=O)n4nc(C)sc4n3)c2)cc1 | -23.8% |  |
| C/C=C/c1ccc(OCCOc2ccc(C=O)cc2OC)c(OC)c1 | 10.4% |  |
| CC(C)(C)c1ccc(C(=O)N2CCC(c3nc(-c4ccc(S(=O)(=O)N5CCCC5)cc4)no3)CC2)cc1 | -27.7% |  |
| C=CCn1c(SCC(=O)NC)nnc1C12CC3CC(CC(C3)C1)C2 | -8.9% |  |
| Cc1ccc(CSc2nc3ccsc3c(=O)n2CCC(C)C)cc1 | 49% |  |
| O=C1CN(C(=O)Nc2ccccc2C(F)(F)F)C(c2ccccc2)c2c(sc3c2CCCC3)N1 (centres undefined) | -11.6% |  |

— PubChem BioAssay AID504339 (National Center for Advancing Translational Sciences (NCATS), 2011)
